GLS inhibitor: glutaminase GLS (human) inhibition; GLS enzymatic activity, qHTS titration; Potency, µM (doses to about 45.5 µM), for inactives: top-dose activity change, negative = inhibition, most hits filed as inhibitors; 410,000 compounds, 0.21% hits; further: on the % scale 0 is the no-effect control and ±100 the full control effect
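Two-point fluorescence kinetic (t0, 30 min RT) for hKGA; glutamate detected via glutamate oxidase–HRP–Amplex Red. Substrate: 1 mM L-glutamine solution; buffer 45 mM KH2PO4, pH 8.2.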
G9a block: blocks human histone lysine methyltransferase G9a. Q96KQ7. AID 504332. G9a H3K9 monomethylation, AlphaScreen, 2 h. 350,000 compounds, 8.8% hits. Potency, µM (highest dose often 102 µM), without a hit: at the highest dose activity, negative = inhibition, hits mostly inhibitors; further: on the % scale 0 is the no-effect control and ±100 the full control effect; nearly all actives have a fitted effect of over 75% in size
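G9a (20 nM) preincubated 15 min RT with compounds, then 500 nM biotinylated H3K9 peptide and 20 uM SAM added; 2 h RT reaction. Monomethyl-H3K9 product detected by AlphaScreen with anti-H3K9me1 antibody, streptavidin donor and anti-rabbit IgG acceptor beads.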
L3MBTL1 block: L3MBTL1 (human) inhibition | Q9Y468 | AlphaScreen L3MBTL1–H3K9me1 peptide binding | Potency, µM (highest dose often 57.1 µM), for inactives: at the top dose activity, negative = inhibition, actives largely listed as inhibitors | 230,000 compounds, 0.66% hits | AID 485360; further: on the % scale 0 is the no-effect control and ±100 the full control effect; nearly all actives have a fitted effect of over 60% in size
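L3MBTL1 (50 nM) pre-complexed 30 min with biotinylated H3(1-15)K9me1 peptide (75 nM), then compounds added for 30 min at room temperature; AlphaScreen streptavidin donor/nickel chelate acceptor beads (10 ug/mL final) read after 30 min dark incubation.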
BAZ2B block: blocks human BAZ2B; 360,000 compounds, 4.4% hits; AID 504333; AlphaScreen BAZ2B-H3K14Ac peptide displacement; Potency, µM (series often up to 114 µM), inactives show at the top dose activity change, negative = inhibition, actives largely listed as inhibitors; further: on the % scale 0 is the no-effect control and ±100 the full control effect; nearly all actives have a fitted effect of over 60% in size
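Complex of BAZ2B and biotin-H3K14Ac (50 nM apiece) forms over 30 min at RT, then faces library compounds up to 110 uM for another 30 min; AlphaScreen beads added, 20 min dark incubation, luminescence read.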
HP1b binding inh: blocks HP1-beta chromodomain binding to methylated histone tails | P83916 | AlphaScreen HP1-beta / biotin-H3K9me3 peptide binding | Potency, µM (top dose mostly 114 µM), without a hit: top-dose activity change, negative = inhibition, most hits filed as inhibitors | 390,000 compounds, 0.56% hits; further: nearly all actives have a fitted effect of over 70% in size
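HP1-beta protein (50 nM final) preincubated 30 min at room temperature with biotinylated H3(1-18)K9me3 peptide (50 nM) in PBS pH 7.4, 0.01% Tween-20, then compound added for 30 min. AlphaScreen streptavidin donor/nickel chelate acceptor beads (10 ug/mL final), 30 min dark, luminescence read.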
JMJD2A Tudor: blocks the human JMJD2A Tudor domain; 390,000 compounds, 4.4% hits; Potency, µM (doses to about 114 µM), without a hit: at the top dose activity change, negative = inhibition, most hits filed as inhibitors; AlphaScreen JMJD2A-Tudor / H3K4me3 peptide binding; O75164; further: on the % scale 0 is the no-effect control and ±100 the full control effect; nearly all actives have a fitted effect of over 50% in size
Target sequence (O75164 whole entry, looked up, the tested form may be a part): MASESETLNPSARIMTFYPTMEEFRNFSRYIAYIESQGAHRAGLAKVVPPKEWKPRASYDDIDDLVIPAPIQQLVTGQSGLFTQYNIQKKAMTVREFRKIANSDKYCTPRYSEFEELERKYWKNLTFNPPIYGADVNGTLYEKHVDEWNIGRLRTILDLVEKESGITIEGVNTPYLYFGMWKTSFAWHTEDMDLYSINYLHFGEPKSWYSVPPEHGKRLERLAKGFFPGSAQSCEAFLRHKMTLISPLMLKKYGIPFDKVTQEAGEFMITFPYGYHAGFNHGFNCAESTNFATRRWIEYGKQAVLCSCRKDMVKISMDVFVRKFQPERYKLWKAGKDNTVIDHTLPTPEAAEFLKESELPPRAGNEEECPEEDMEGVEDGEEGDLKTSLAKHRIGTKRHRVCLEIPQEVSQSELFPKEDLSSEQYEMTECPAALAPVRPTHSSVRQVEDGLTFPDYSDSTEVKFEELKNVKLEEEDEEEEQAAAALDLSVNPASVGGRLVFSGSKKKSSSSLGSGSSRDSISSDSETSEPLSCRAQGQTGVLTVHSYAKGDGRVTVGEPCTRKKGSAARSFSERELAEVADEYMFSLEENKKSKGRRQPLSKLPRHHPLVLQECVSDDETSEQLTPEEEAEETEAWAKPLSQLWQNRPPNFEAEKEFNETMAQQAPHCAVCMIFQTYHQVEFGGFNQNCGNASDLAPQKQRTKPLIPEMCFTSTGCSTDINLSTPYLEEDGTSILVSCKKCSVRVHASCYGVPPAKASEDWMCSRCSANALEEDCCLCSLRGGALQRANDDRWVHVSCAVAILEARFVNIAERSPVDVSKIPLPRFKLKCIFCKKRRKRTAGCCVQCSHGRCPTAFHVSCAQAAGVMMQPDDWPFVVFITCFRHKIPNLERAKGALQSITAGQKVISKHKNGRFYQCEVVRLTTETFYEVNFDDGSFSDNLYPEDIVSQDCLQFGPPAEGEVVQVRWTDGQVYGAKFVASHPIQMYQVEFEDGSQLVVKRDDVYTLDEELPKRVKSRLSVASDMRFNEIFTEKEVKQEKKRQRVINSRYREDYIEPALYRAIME
Starred values were filed as active, the others as inactive; ? = inconclusive; / = no result shown; ! = a repeat was not active; [ ] = dose if it differs, or a comment. Hits are enriched below; roughly 10% of the tested compounds scored in any of these assays. The call rests on the fitted dose curve; in most records, active means well fitted curve in the direction sought with a large enough effect; inconclusive means small, poorly fitted or top-dose-only effect, or another doubt; inactive means no such curve, though single readings can be large; an effect the other way counts as inactive or inconclusive. Potency means the concentration at half of the fitted maximal effect.

SMILES	GLS inhibitor	G9a block	L3MBTL1 block	BAZ2B block	HP1b binding inh	JMJD2A Tudor
Cc1cc(/C=N/n2cnnc2)c(C)n1-c1ccc(Cl)cc1Cl	6%	-39%[12.7 µM]	-13%	?	-13%	?
CC(=O)N1CCc2cc(CNC(=O)Nc3cc(Cl)ccc3C)ccc21	-1%	-6%[59 µM]	/	12%	18%[57 µM]	-10%
O=C(NCC1CCN(Cc2cccc(Cl)c2)CC1)Nc1ccc(Cl)cc1	-10%	-13%	/	-38%	43%	-30%
CSc1ccc(CN2CCN(C(=O)CC(C)C)CC2)cc1	12%	-2%[0.501 µM]	6%[2.29 µM]	79µM*	?	20µM*
CN(C)c1ccc(N=Nc2ccc(S(=O)(=O)O)cc2)c2ccccc12	20%	11µM*	/	10µM*	?	35µM*
CCC(=O)Nc1ccc(C(=O)CSc2nnc(-c3ccc(O)cc3)n2CC2CCCO2)cc1 (stereo not given)	-5%	45µM*	/	?	1%	?
CCCCOc1ccccc1C(=O)N(Cc1sccc1C)C1CCS(=O)(=O)C1 (stereo not given)	-5%	-7%[59 µM]	/	-4%	11%	-19%
COc1ccc(S(=O)(=O)N2Cc3ccccc3CC2C(=O)Nc2cc(Cl)ccc2Cl)cc1 (stereo not given)	-1%	-15%[59 µM]	/	-7%	25%	-4%
COc1ccc(-c2nn(-c3ccccc3)cc2/C=C2/SC(=S)N(Cc3ccco3)C2=O)c(C)c1	2%	-46%	-3%	-34%	-12%	?
Cn1cc(/C=N/NC(=O)c2cc3cc(Br)ccc3o2)c2ccccc21	6%	50µM*	/	3%	36%	-9%
Cc1ccc(CCNC(=O)c2coc3nc4ccccc4nc23)cc1	-2%	/	2%	0%	29%	40µM*
Cc1oc(-c2ccc(Cl)cc2)nc1Cn1c(=O)cc(C)c2c(C)nn(-c3cccc(F)c3)c21	-4%	-2%[59 µM]	/	-37%	?	-16%
COc1ccc(NC(=O)c2cn3c4c(ccc(Cl)c4c2=O)OC(C)C3)cc1OC (stereo not given)	1%	-32%[59 µM]	/	-10%	20%	-25%
CCC(=O)N1c2ccc(S(=O)(=O)NCc3ccc(F)cc3)cc2CC1C (stereo not given)	3%	20%[59 µM]	/	/	56%	1%
Cc1cc(C)n2c(SCC(O)=C(C#N)c3nc4ccccc4[nH]3)nnc2n1	-4%	/	/	/	-4%	-25%
C=CCN1CC(C(=O)N(CCCN(C)C)C(=O)NCC)CC2c3cccc4[nH]cc(c34)CC21 (stereo not given)	44%	9%[12.7 µM]	/	/	/	/
Cc1ccc(C(=O)CN2CCN(c3ccccn3)CC2)c(C)c1	1%	40µM*	/	-15%	36%	-19%
CC(=O)c1cccc(NC(=O)CCCN2C(=O)COc3ccc(C)cc32)c1	5%	-30%[59 µM]	/	-13%	21%	-19%
CCOC(=O)c1[nH]c(C)c(C(=O)NCc2cccc(OC)c2)c1C	-7%	-38%[59 µM]	/	-4%	15%	-25%
COc1ccccc1N1CCN(C(=O)c2ccc3c(c2)NC(=O)C(CSCc2ccccc2C)N3)CC1 (stereo not given)	/	?	/	50µM*	/	/
CCCCCC(CC(=O)NO)C(=O)NC(C(=O)N1CCCC1CO)C(C)C (stereo not given)	16%	?	3%	2%	18%	-12%
Cc1onc(-c2ccccc2)c1-c1n[nH]c(=S)n1-c1ccc(C(=O)O)cc1	23%	?	/	?	29%	45µM*
CN(C)c1ccc(/C=C/c2ccc3ccccc3[n+]2C)cc1	16%	7.9µM*	-9%	45µM*	?	79µM*
COc1ccc(-c2nc(=S)c3c(n2Cc2cccnc2)CC(C)(C)OC3)cc1	6%	-5%	-5%	-17%	7%	-18%
O=C1CC(c2ccccc2)c2cc(O)ccc2O1 (stereo not given)	-3%	3.5µM*	-1%	2%	-14%	?
SMILES	GLS inhibitor	G9a block	L3MBTL1 block	BAZ2B block	HP1b binding inh	JMJD2A Tudor
Nc1ccccc1C(=O)NNc1c2ccccc2nc2ccccc12	0%	18µM*	?	28µM*	18µM*	32µM*
CC1=C(CC(=O)c2ccc(Cl)cc2)C(=O)c2ccccc2C1=O	-2%	?	?	32µM*	-53%	32µM*
CC(CC(=O)Nc1nnc(CC(C)(C)C)s1)c1ccccc1 (stereo not given)	5%	40µM*	0%	5%	-7%	-12%
COc1ccc(C(=O)Oc2ccc(C(c3c(C)[nH][nH]c3=O)c3c(C)[nH][nH]c3=O)cc2)cc1	10%	-30%[59 µM]	/	-29%	3%	-36%
COc1ccccc1C(=O)N1CCC(c2noc(-c3ccc(S(=O)(=O)N4CCCC4)cc3)n2)CC1	-2%	0%[59 µM]	/	-10%	21%	-23%
CN(C)c1ccc(NC(=O)COC(=O)CNC(=O)c2cccs2)cc1	39%	-10%[12.7 µM]	-17%	?	-1%	?
O=C(NCc1ccccc1Cl)C1CCCN(c2nc3ccccc3n3cccc23)C1 (stereo not given)	-7%	-44%[59 µM]	/	-24%	48%	-17%
Cc1nc(-c2ccc(NC(=O)/C=C\C(=O)O)cc2)cs1	0%	35µM*	-3%	-23%	-31%	?
COc1cc(/C=C2/SC(=Nc3ccc(O)cc3)NC2=O)ccc1O	24%	/	-3%	-14%	7%	-1%[11.4 µM]
CCOc1ccc(C(=O)NCCc2sc3nc(-c4ccc(Cl)cc4)nn3c2C)cc1OCC	-4%	-15%[59 µM]	/	-19%	30%	-12%
O=C(NCCCN1CCOCC1)c1ccc2ccccc2c1	-8%	-14%	26%	?	8%	-17%
CCc1ccc2occ(CC(=O)NCc3ccccc3)c2c1	-3%	14%[59 µM]	/	42%	57%	13%
C[C@@H](O)[C@@H]1C(=O)N2C(C(=O)O)=C([C@H]3CCCO3)S[C@H]12	2%	1%[12.7 µM]	/	/	/	/
CCc1ccc(OCC2c3cc(OC)c(OC)cc3CCN2C(=O)COc2ccccc2)cc1 (stereo not given)	1%	-38%[59 µM]	/	?	10%	-31%
Cc1ccccc1-c1noc(-c2cccnc2N2CCN(c3ccccc3)CC2)n1	1%	-43%[59 µM]	/	?	53%	-3%
CC1CCCC/C1=N/Nc1ccc([N+](=O)[O-])cc1[N+](=O)[O-] (stereo not given)	9%	35µM*	/	?	-60%	50µM*
CC1CCCN(C(=O)C2CCN(Cc3ccc4c(c3)OCO4)CC2)C1 (stereo not given)	0%	50µM*	/	-32%	-36%	2.2µM*
CCOc1ccc(N(C)S(=O)(=O)c2ccc3c(c2)C(C)(C)C(=O)N3C)cc1	2%	9%[59 µM]	/	7%	26%	7%
Cc1ccc(-n2nc(C(=O)NC(C)C)c(=O)n(C)c2=O)cc1	-1%	-5%[59 µM]	/	-1%	7%[57 µM]	-10%
CC(=O)C1=C(C)NC(SCC(=O)c2ccccc2)=C(C#N)C1c1ccco1 (stereo not given)	/	?	-14%	12%	/	/
CCCCNC(=O)C(CC)Sc1nc2ccccc2c(=O)n1Cc1ccco1 (stereo not given)	-4%	0%[59 µM]	/	1%	41%	-17%
COc1ccc(N2CCC(CNC(=S)Nc3c(C)cc(C)cc3C)C2)cc1 (stereo not given)	9%	?	/	20µM*	7.1µM*	35µM*
O=C(CSc1ccc(-c2ccccn2)nn1)NC1CCCC1	8%	-24%	/	3.2µM*	15%	3.2µM*
Cc1cnc(C(=O)OCc2nc3ccsc3c(=O)[nH]2)cn1	14µM*	16%[12.7 µM]	?	50µM*	-25%	56µM*
